# The supplement of paper PMC8728848
# The sample as a whole holds a higher share of the strongest signals than the screen did.
# B1: Drgal1 (Danio rerio) (protein)
# chain: MAGVLIQNMSFKVGQTLTITGVPKPDSTNFAINIGHSPEDIALHMNPRFDAHGDQCTIVCNSFQSGSWCEEHRDDNFPFIQDKEFQIKITFTNEEFLVTLPDGSEIHFPNRQGSEKYKYMYFEGEVRIQGVEIK
# What was measured:
# Test in all cases: glycan array binding signal (z-score within array); higher = stronger binding
# Details in all cases: glycan notation: IUPAC condensed, linker removed
# [1] = molecular target: Fuc(a1-2)Gal(b1-3)GalNAc(a1-3)[Fuc(a1-2)]Gal(b1-4)Glc
# Method in brief: (§1)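 Negative Z-scores can be read as non-binding. The Z-score is calculated within each array and then averaged across arrays of one protein sequence at different concentrations or buffers and across linkers. Arrays, 3228 in all, were curated from the Consortium for Functional Glycomics database and kept only where the protein sequence was available.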
# [2] = molecular target: Fuc(a1-2)Gal(b1-3)[Fuc(a1-4)]GlcNAc(b1-3)[Gal(b1-4)GlcNAc(b1-6)]Gal(b1-4)Glc
# Method in brief: as §1
# [3] = molecular target: Fuc(a1-2)[Gal(a1-3)]Gal(b1-3)GlcNAc(b1-6)GalNAc
# Method in brief: as §1
# [4] = molecular target: Fuc(a1-2)[Gal(a1-3)]Gal(b1-4)[Fuc(a1-3)]Glc
# Method in brief: as §1
# [5] = molecular target: Fuc(a1-2)[Gal(a1-4)]Gal(b1-4)GlcNAc
# Method in brief: as §1
# [6] = molecular target: Fuc(a1-2)[GalNAc(a1-3)]Gal(b1-3)GalNAc(a1-3)[Fuc(a1-2)]Gal(b1-4)GlcNAc
# Method in brief: as §1
# [7] = molecular target: Fuc(a1-2)[GalNAc(a1-3)]Gal(b1-4)GlcNAc(b1-3)Gal(b1-4)GlcNAc
# Method in brief: as §1
# [8] = molecular target: Fuc(a1-2)[GalNAc(a1-3)]Gal(b1-4)[Fuc(a1-3)]GlcNAc(b1-3)GalNAc
# Method in brief: as §1
# [9] = molecular target: Fuc(a1-3)[Gal(b1-4)]GlcNAc6S
# Method in brief: as §1
# Gal(a1-3)Gal(b1-3)GlcNAc = molecular target: Gal(a1-3)Gal(b1-3)GlcNAc
# Method in brief: as §1
# [10] = molecular target: Gal(a1-3)Gal(b1-4)GlcNAc(b1-3)GalNAc
# Method in brief: as §1
# [11] = molecular target: Gal(a1-4)Gal(b1-3)GlcNAc(b1-2)Man(a1-3)[Gal(a1-4)Gal(b1-3)GlcNAc(b1-2)Man(a1-6)]Man(b1-4)GlcNAc(b1-4)GlcNAc
# Method in brief: as §1
# [12] = molecular target: Gal(b1-3)GlcNAc(b1-3)Gal(b1-4)GlcNAc(b1-6)[Gal(b1-3)GlcNAc(b1-3)]Gal(b1-4)Glc
# Method in brief: as §1
# [13] = molecular target: Gal(b1-3)[Fuc(a1-4)]GlcNAc(b1-6)GalNAc
# Method in brief: as §1
# Gal(b1-4)GlcNAc = molecular target: Gal(b1-4)GlcNAc
# Method in brief: as §1
# [14] = molecular target: Gal(b1-4)GlcNAc(a1-6)Gal(b1-4)GlcNAc
# Method in brief: as §1
# [15] = molecular target: Gal(b1-4)GlcNAc(b1-2)Man(a1-3)Man(b1-4)GlcNAc(b1-4)GlcNAc
# Method in brief: as §1
# [16] = molecular target: Gal(b1-4)GlcNAc(b1-2)[Gal(b1-4)GlcNAc(b1-4)]Man(a1-3)[GlcNAc(b1-4)][Gal(b1-4)GlcNAc(b1-2)Man(a1-6)]Man(b1-4)GlcNAc(b1-4)GlcNAc
# Method in brief: as §1
# [17] = molecular target: Gal(b1-4)GlcNAc(b1-2)[Gal(b1-4)GlcNAc(b1-6)]Man(a1-6)[Gal(b1-4)GlcNAc(b1-2)Man(a1-3)]Man(b1-4)GlcNAc(b1-4)[Fuc(a1-6)]GlcNAc
# Method in brief: as §1
# [18] = molecular target: Gal(b1-4)GlcNAc(b1-3)Gal(b1-4)GlcNAc(b1-2)[Gal(b1-4)GlcNAc(b1-3)Gal(b1-4)GlcNAc(b1-6)]Man(a1-6)[Gal(b1-4)GlcNAc(b1-3)Gal(b1-4)GlcNAc(b1-2)Man(a1-3)]Man(b1-4)GlcNAc(b1-4)[Fuc(a1-6)]GlcNAc
# Method in brief: as §1
# [19] = molecular target: Gal(b1-4)GlcNAc(b1-3)Gal(b1-4)GlcNAc(b1-3)Gal(b1-4)GlcNAc(b1-3)Gal(b1-4)GlcNAc(b1-2)[Gal(b1-4)GlcNAc(b1-3)Gal(b1-4)GlcNAc(b1-3)Gal(b1-4)GlcNAc(b1-3)Gal(b1-4)GlcNAc(b1-6)]Man(a1-6)[Gal(b1-4)GlcNAc(b1-3)Gal(b1-4)GlcNAc(b1-3)Gal(b1-4)GlcNAc(b1-3)Gal(b1-4)GlcNAc(b1-2)Man(a1-3)]Man(b1-4)GlcNAc(b1-4)[Fuc(a1-6)]GlcNAc
# Method in brief: as §1
# [20] = molecular target: Gal(b1-4)GlcNAc(b1-3)Gal(b1-4)GlcNAc(b1-3)Gal(b1-4)GlcNAc(b1-3)Gal(b1-4)GlcNAc(b1-3)Gal(b1-4)GlcNAc(b1-2)Man(a1-3)[Gal(b1-4)GlcNAc(b1-3)Gal(b1-4)GlcNAc(b1-3)Gal(b1-4)GlcNAc(b1-3)Gal(b1-4)GlcNAc(b1-3)Gal(b1-4)GlcNAc(b1-2)Man(a1-6)]Man(b1-4)GlcNAc(b1-4)GlcNAc
# Method in brief: as §1
# [21] = molecular target: Gal(b1-4)GlcNAc(b1-3)Gal(b1-4)GlcNAc(b1-3)Gal(b1-4)GlcNAc(b1-3)Gal(b1-4)GlcNAc(b1-3)Gal(b1-4)GlcNAc(b1-2)[Gal(b1-4)GlcNAc(b1-3)Gal(b1-4)GlcNAc(b1-3)Gal(b1-4)GlcNAc(b1-3)Gal(b1-4)GlcNAc(b1-3)Gal(b1-4)GlcNAc(b1-6)]Man(a1-6)[Gal(b1-4)GlcNAc(b1-3)Gal(b1-4)GlcNAc(b1-3)Gal(b1-4)GlcNAc(b1-3)Gal(b1-4)GlcNAc(b1-3)Gal(b1-4)GlcNAc(b1-2)Man(a1-3)]Man(b1-4)GlcNAc(b1-4)[Fuc(a1-6)]GlcNAc
# Method in brief: as §1
# [22] = molecular target: Gal(b1-4)GlcNAc(b1-6)Gal(b1-4)GlcNAc
# Method in brief: as §1
# Gal6S(b1-3)GlcNAc6S = molecular target: Gal6S(b1-3)GlcNAc6S
# Method in brief: as §1
# Gal6S(b1-4)Glc = molecular target: Gal6S(b1-4)Glc
# Method in brief: as §1
# GalNAc(a1-3)GalNAc = molecular target: GalNAc(a1-3)GalNAc
# Method in brief: as §1
# [23] = molecular target: GalNAc(b1-3)Gal(a1-6)Gal(b1-4)Glc
# Method in brief: as §1
# GalNAc(b1-3)GalNAc = molecular target: GalNAc(b1-3)GalNAc
# Method in brief: as §1
# GalNAc(b1-4)GlcNAc = molecular target: GalNAc(b1-4)GlcNAc
# Method in brief: as §1
# Glc(b1-6)Glc = molecular target: Glc(b1-6)Glc
# Method in brief: as §1
# [24] = molecular target: GlcNAc(b1-3)Gal(b1-4)GlcNAc(b1-3)Gal(b1-4)GlcNAc(b1-3)Gal(b1-4)GlcNAc(b1-3)Gal(b1-4)GlcNAc(b1-2)[GlcNAc(b1-3)Gal(b1-4)GlcNAc(b1-3)Gal(b1-4)GlcNAc(b1-3)Gal(b1-4)GlcNAc(b1-3)Gal(b1-4)GlcNAc(b1-6)]Man(a1-6)[GlcNAc(b1-3)Gal(b1-4)GlcNAc(b1-3)Gal(b1-4)GlcNAc(b1-3)Gal(b1-4)GlcNAc(b1-3)Gal(b1-4)GlcNAc(b1-2)Man(a1-3)]Man(b1-4)GlcNAc(b1-4)[Fuc(a1-6)]GlcNAc
# Method in brief: as §1
# [25] = molecular target: GlcNAc(b1-3)Gal(b1-4)GlcNAc(b1-6)[Gal(b1-3)]GalNAc
# Method in brief: as §1
# [26] = molecular target: Man(a1-2)Man(a1-2)Man(a1-6)[Man(a1-3)]Man
# Method in brief: as §1
# [27] = molecular target: Man(a1-2)Man(a1-3)[Man(a1-2)Man(a1-6)]Man(a1-6)[Man(a1-2)Man(a1-2)Man(a1-3)]Man
# Method in brief: as §1
# Man(a1-6)Man = molecular target: Man(a1-6)Man
# Method in brief: as §1
# [28] = molecular target: Neu5Ac(a2-3)Gal(b1-3)GalNAc6S
# Method in brief: as §1
# [29] = molecular target: Neu5Ac(a2-3)Gal(b1-4)GlcNAc(b1-2)[Neu5Ac(a2-3)Gal(b1-4)GlcNAc(b1-6)]Man(a1-6)[Neu5Ac(a2-3)Gal(b1-4)GlcNAc(b1-2)Man(a1-3)][GlcNAc(b1-4)]Man(b1-4)GlcNAc(b1-4)GlcNAc
# Method in brief: as §1
# [30] = molecular target: Neu5Ac(a2-3)Gal(b1-4)GlcNAc(b1-3)Gal
# Method in brief: as §1
# [31] = molecular target: Neu5Ac(a2-3)Gal(b1-4)GlcNAc(b1-3)Gal(b1-4)[Fuc(a1-3)]GlcNAc
# Method in brief: as §1
# [32] = molecular target: Neu5Ac(a2-3)Gal(b1-4)GlcNAc6S
# Method in brief: as §1
# [33] = molecular target: Neu5Ac(a2-3)Gal(b1-4)[Fuc(a1-3)]GlcNAc(b1-3)GalNAc
# Method in brief: as §1
# [34] = molecular target: Neu5Ac(a2-6)Gal(b1-4)GlcNAc(b1-2)Man(a1-3)[Neu5Ac(a2-6)Gal(b1-4)GlcNAc(b1-2)Man(a1-6)]Man(b1-4)GlcNAc(b1-4)GlcNAc
# Method in brief: as §1
# [35] = molecular target: Neu5Ac(a2-6)Gal(b1-4)GlcNAc(b1-2)Man(a1-6)Man(b1-4)GlcNAc(b1-4)GlcNAc
# Method in brief: as §1
# [36] = molecular target: Neu5Ac(a2-6)Gal(b1-4)GlcNAc(b1-2)[Neu5Ac(a2-6)Gal(b1-4)GlcNAc(b1-4)]Man(a1-3)[GlcNAc(b1-4)][Neu5Ac(a2-6)Gal(b1-4)GlcNAc(b1-4)Man(a1-6)]Man(b1-4)GlcNAc(b1-4)GlcNAc
# Method in brief: as §1
# [37] = molecular target: Neu5Ac(b2-6)Gal(b1-4)GlcNAc
# Method in brief: as §1
# Neu5Gc(a2-3)Gal(b1-4)Glc = molecular target: Neu5Gc(a2-3)Gal(b1-4)Glc
# Method in brief: as §1
binder,measurement,setting,value
B1,glycan array binding signal (z-score),[1],-0.59
same,glycan array binding signal (z-score),[2],0.383
same,glycan array binding signal (z-score),[3],0.084
same,glycan array binding signal (z-score),[4],-0.54
same,glycan array binding signal (z-score),[5],0.347
same,glycan array binding signal (z-score),[6],-0.091
same,glycan array binding signal (z-score),[7],-0.493
same,glycan array binding signal (z-score),[8],2.22
same,glycan array binding signal (z-score),[9],2.04
same,glycan array binding signal (z-score),Gal(a1-3)Gal(b1-3)GlcNAc,-0.76
same,glycan array binding signal (z-score),[10],-0.48
same,glycan array binding signal (z-score),[11],-0.114
same,glycan array binding signal (z-score),[12],1.9
same,glycan array binding signal (z-score),[13],-0.443
same,glycan array binding signal (z-score),Gal(b1-4)GlcNAc,-0.448
same,glycan array binding signal (z-score),[14],0.244
same,glycan array binding signal (z-score),[15],0.231
same,glycan array binding signal (z-score),[16],-0.015
same,glycan array binding signal (z-score),[17],0.501
same,glycan array binding signal (z-score),[18],1.92
same,glycan array binding signal (z-score),[19],2.07
same,glycan array binding signal (z-score),[20],7.35
same,glycan array binding signal (z-score),[21],2.15
same,glycan array binding signal (z-score),[22],0.065
same,glycan array binding signal (z-score),Gal6S(b1-3)GlcNAc6S,-0.095
same,glycan array binding signal (z-score),Gal6S(b1-4)Glc,0.281
same,glycan array binding signal (z-score),GalNAc(a1-3)GalNAc,0.206
same,glycan array binding signal (z-score),[23],-0.416
same,glycan array binding signal (z-score),GalNAc(b1-3)GalNAc,0.158
same,glycan array binding signal (z-score),GalNAc(b1-4)GlcNAc,3.67
same,glycan array binding signal (z-score),Glc(b1-6)Glc,-0.633
same,glycan array binding signal (z-score),[24],1.89
same,glycan array binding signal (z-score),[25],-0.519
same,glycan array binding signal (z-score),[26],-0.589
same,glycan array binding signal (z-score),[27],-0.28
same,glycan array binding signal (z-score),Man(a1-6)Man,1.43
same,glycan array binding signal (z-score),[28],-0.412
same,glycan array binding signal (z-score),[29],3.36
same,glycan array binding signal (z-score),[30],-0.372
same,glycan array binding signal (z-score),[31],-0.022
same,glycan array binding signal (z-score),[32],-0.362
same,glycan array binding signal (z-score),[33],5.78
same,glycan array binding signal (z-score),[34],0.521
same,glycan array binding signal (z-score),[35],0.046
same,glycan array binding signal (z-score),[36],-0.106
same,glycan array binding signal (z-score),[37],0.234
same,glycan array binding signal (z-score),Neu5Gc(a2-3)Gal(b1-4)Glc,0.145
